The panel holds about 83,000 compounds, 20% with a hit somewhere; the sample as a whole holds those more often.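 The endpoint reported here, percent growth, reads 100 for growth as untreated, 0 for no net growth and -100 for all cells dead.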 Active and inactive are the calls of the source. Rule for the calls: active = growth percent below 10; inactive = the rest.
How the values were obtained:
Test in all cases: NCI-60 one-dose screen, 48 h (100 = growth as untreated, 0 = no growth, -100 = all killed)
Conditions in all cases: 10 µM unless noted
[1] = tested on: DU-145 prostate
[2] = tested on: K-562 leukemia
[3] = tested on: MALME-3M melanoma
[4] = tested on: MDA-MB-231 breast
[5] = tested on: RXF 393 renal
[6] = tested on: SF-268 CNS
[7] = tested on: SF-295 CNS
[8] = tested on: SF-539 CNS
[9] = tested on: UACC-257 melanoma
[10] = tested on: M14 melanoma
[11] = tested on: HCT-15 colon
[12] = tested on: HT29 colon
[13] = tested on: SNB-75 CNS
[14] = tested on: SNB-19 CNS
[15] = tested on: U251 CNS
[16] = tested on: PC-3 prostate
[17] = tested on: SK-MEL-5 melanoma
[18] = tested on: UACC-62 melanoma
[19] = tested on: LOX IMVI melanoma
[20] = tested on: SK-MEL-28 melanoma

Measured: growth

COc1cc(-c2cc(-c3ccc(Nc4ncnc5cc(Cl)ccc45)cc3)nc(N3CCCCC3)n2)cc(OC)c1OC
inactive: [1] 102% | [2] 92.3% | [3] 95.1% | [4] 92% | [5] 106% | [6] 88.4% | [7] 104% | [8] 93.6% | [9] 111% | [10] 106% | [11] 99.5% | [12] 87.7% | [13] 108% | [14] 100% | [15] 98.9% | [16] 88.1% | [17] 97.7% | [18] 95.5% | [19] 97.3%

O=C(O)c1cc([N+](=O)[O-])ccc1Br
inactive: [1] 106% | [2] 100% | [3] 102% | [4] 101% | [5] 110% | [6] 102% | [7] 97.2% | [8] 94.8% | [9] 102% | [10] 98.3% | [11] 98.4% | [12] 103% | [13] 89.5% | [14] 99.1% | [15] 96.3% | [16] 100% | [17] 98.9% | [18] 91.9% | [19] 94.7% | [20] 97.8%

Cc1cccc(/C=C2\N=C(c3ccccc3)N(c3ccc(S(N)(=O)=O)cc3)C2=O)c1
inactive: [1] 97% | [2] 90.9% | [3] 82.7% | [4] 96.7% | [5] 102% | [6] 91.4% | [7] 86.5% | [8] 72.2% | [9] 94.4% | [10] 107% | [11] 91.8% | [12] 86.1% | [13] 49.9% | [14] 80.1% | [15] 95.1% | [16] 92.9% | [17] 88.5% | [18] 92.8% | [19] 99%

COc1c(C(C)=O)c(OCCCCOc2c(C(C)=O)c(OC)c3ccoc3c2OC)c(OC)c2occc12
inactive: [1] 116% | [2] 54.3% | [3] 48.8% | [4] 82.7% | [5] 80.7% | [6] 84.3% | [7] 19.7% | [8] 105% | [9] 73.3% | [10] 99.3% | [11] 78.8% | [12] 65.9% | [13] 107% | [14] 80% | [15] 79.9% | [16] 55.2% | [17] 51.3% | [18] 55.8% | [19] 74.5% | [20] 96.3%

Cc1cc2c(C(C)C)c(O)c(O)c(C=NCc3ccoc3)c2c(O)c1-c1c(C)cc2c(C(C)C)c(O)c(O)c(C=NCc3ccco3)c2c1O
inactive: [1] 49.1% | [3] 66.4% | [4] 31.8% | [5] 58.7% | [6] 34.9% | [7] 22% | [8] 60.2% | [9] 80.9% | [10] 65.4% | [11] 19.5% | [12] 31.2% | [13] 64.9% | [14] 19.8% | [15] 25.6% | [16] 29.7% | [17] 91.7% | [18] 67.9% | [19] 37%
active: [2] 9.26%

CN(C)c1ccc(-c2ccc(-c3ccc(C(=N)N)cc3)s2)cc1
inactive: [3] 88.1% | [5] 54.3% | [6] 82.9% | [7] 102% | [8] 89.9% | [9] 104% | [10] 99.8% | [13] 97.6% | [17] 74.3% | [18] 37.1% | [19] 12.7%
active: [1] -88.4% | [2] -4.45% | [4] -29.6% | [11] -74.6% | [12] -65.6% | [14] -70.2% | [15] -86.8% | [16] -91.6%

CC(=O)O.CC(=O)O.O.[Fe]
inactive: [1] 105% | [2] 139% | [3] 91.5% | [4] 99.2% | [5] 110% | [6] 95.1% | [7] 127% | [8] 103% | [9] 103% | [10] 106% | [11] 111% | [12] 98.7% | [13] 114% | [14] 98.2% | [15] 107% | [16] 93.4% | [17] 107% | [18] 93.7% | [19] 100%

O=S(=O)(NCc1ccccc1)c1ncnc2nc[nH]c12
inactive: [1] 111% | [2] 97.1% | [3] 117% | [4] 107% | [5] 114% | [6] 110% | [7] 104% | [8] 98.1% | [9] 92.7% | [10] 108% | [11] 108% | [12] 106% | [13] 91.4% | [14] 108% | [15] 86% | [16] 105% | [17] 99.7% | [18] 96.4% | [19] 99.1%

From PubChem BioAssay (NCI)
